Compound activity from PubChem.
ZTA counter: blocks Epstein-Barr virus ZTA, an EBNA-1 counter-screen. P03206. ZTA-DNA binding, fluorescence polarization. inhibition, % at 11 µM. actives 0.15% (n = 320,000); in the data active = inhibition above about 33%
dFosB act: activators of delta FosB homodimer, primary screen, biochemical, fluorescence polarization, TAMRA-CDK5 oligo, single point | actives 0.99% (n = 340,000) | purified delta FosB; percent of positive-control signal above neutral wells | activation, % at 25 µM | Protein FosB (Mus musculus), P13346;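 active = mean activation above about 17%, with every replicate also reaching it, limit read from the data, passing the limit was not always enough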
Target sequence (P13346 whole entry, looked up): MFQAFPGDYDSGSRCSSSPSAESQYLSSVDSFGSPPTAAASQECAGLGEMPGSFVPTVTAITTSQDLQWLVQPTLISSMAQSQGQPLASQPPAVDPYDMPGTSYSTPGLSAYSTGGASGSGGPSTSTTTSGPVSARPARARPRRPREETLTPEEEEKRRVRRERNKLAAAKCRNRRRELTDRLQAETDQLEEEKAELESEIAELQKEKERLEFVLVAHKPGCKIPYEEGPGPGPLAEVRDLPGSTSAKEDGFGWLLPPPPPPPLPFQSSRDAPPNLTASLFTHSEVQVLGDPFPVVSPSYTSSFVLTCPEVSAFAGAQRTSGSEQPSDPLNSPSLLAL
TPT1 inhibitor: Candida albicans TPT1 enzyme inhibitors, primary screen, biochemical, fluorescence polarization; tRNA 2'-phosphotransferase TPT1 (Candida albicans SC5314); recombinant caTPT1, FP RNA substrate dephosphorylation; inhibition, % at 5 µM; actives 0.81% (n = 300,000); AID 1962, 2009;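 active = inhibition above the mean of all tested compounds plus 3 SD, set per screening campaign, cut at about 24% in these data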;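 also: plate controls were DMSO alone for no effect and ferristatin control at 100 nM for full effect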
Rpn11 inh: Rpn11 (PSMD14) deubiquitinase inhibitors, primary screen, biochemical, fluorescence polarization, uHTS; 26S proteasome non-ATPase regulatory subunit 14 (Homo sapiens), O00487; human 26S proteasome, Ub4-pepOG fluorescence polarization; 20S core pre-blocked with epoxomicin; inhibition, % at 20 µM; actives 0.59% (n = 360,000); AID 588493, 2011;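 active = inhibition at 20 µM, scaled to each plate's controls, above about 33%, limit read from the data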
EBNA-1 inh: EBNA-1 DNA-binding inhibitors, primary screen, biochemical, fluorescence polarization. inhibition, % at 14.8 µM. actives 0.34% (n = 300,000). AID 1950, 2009; in the data active = inhibition above about 28%
GRIN3A LBD mod: binders of NR3A ligand-binding domain, primary screen, biophysical, differential scanning fluorimetry, uHTS. NR3A LBD differential scanning fluorimetry, Tm shift; 0% = protein alone, 100% = glycine-bound protein. actives 2.5% (n = 340,000). Tm shift relative to glycine control, % at 25 µM. Glutamate receptor ionotropic, NMDA 3A (GRIN3A) ligand-binding domain;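 active = melting temperature shift of at least 10% of the positive control shift, at one fixed dose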
* marks the source's active call; other numbers are inactive results; / = not tested or not shown. Only some compounds are listed: those with a hit (about 4.5% of all), similar ones and a draw of the others.

SMILES | ZTA counter | dFosB act | TPT1 inhibitor | Rpn11 inh | EBNA-1 inh | GRIN3A LBD mod
CC1(C(=O)NS(=O)(=O)c2cccc(Cl)c2)CCN1C(=O)C1(c2ccc(Cl)cc2)CC1 (stereo unspecified) | / | / | / | -8 | / | /
Cc1ccc([N+](=O)[O-])cc1NC(=S)NC(=O)C(C)(C)C | 18 | 6 | -2 | -1 | -5 | -4
Cn1cccc1-c1cc(C(=O)N/N=C/c2ccc([N+](=O)[O-])cc2)[nH]n1 | 5 | 0 | 0 | 6 | -16 | 28*
O=C(Nc1cccc(-c2cnc3ccccc3n2)c1)c1cccc(NC(=O)c2ccco2)c1 | 18 | 8 | 2 | 74* | 12 | 9
COc1ccc(N(CC(=O)N/N=C/c2ccc(OC3CSC3)cc2)S(=O)(=O)c2ccccc2)cc1 | 12 | -4 | -6 | 4 | 2 | 16*
Cc1cccc(NC(=O)Nc2cccnc2)c1C | / | 4 | / | 5 | / | -1
COc1cc(CC(=O)OCc2ccccc2F)cc(OC)c1OC | -2 | -8 | 2 | 2 | 15 | -2
O=C(COC(=O)c1ccccc1F)NCc1ccc2c(c1)OCO2 | / | 1 | / | -3 | / | 0
O=C(Nc1nccs1)c1ccc(-c2ccc(Cl)cc2)o1 | 9 | -5 | 2 | 7 | -1 | 20*
COc1ccc(CC(=O)NNc2ncnc3c2cnn3-c2ccc(C)cc2)cc1 | 3 | 1 | 2 | 0 | 97* | 10
COc1ccc(C)cc1NC(=O)COC(=O)CCC(=O)c1cccs1 | 6 | -2 | / | -7 | / | 0
CC(C)CCCN1C(N(C)C)=NC[C@@H]1C | -1 | 4 | -1 | -13 | 6 | 0
CCCCn1c(=O)c(CCC(=O)OCC(=O)NC(=O)NCCOC)nc2ccccc21 | 10 | -7 | -3 | 2 | 1 | -2
CCN(CC)C(=O)CSc1nc2c(sc(=S)n2-c2ccccc2)c(=O)n1-c1ccc(OC)cc1OC | -3 | -10 | -2 | 1 | -15 | 12*
Brc1ccc(C2=Nc3cccc4cccc(c34)N2)o1 | -1 | 23* | -1 | -1 | -3 | 1
C/C(=N\N=C1\NC(=O)C(CC(=O)Nc2ccc(C)c(Cl)c2)S1)C(C)(C)C (stereo unspecified) | 3 | -6 | 1 | 3 | 5 | 20*
Cc1cccc(NC(=S)N/N=C/c2cccc([N+](=O)[O-])c2)c1 | -3 | 9 | 2 | -9 | -9 | 150*
CCSc1nc(-c2cccnc2)ccc1C#N | 10 | -18 | -1 | 1 | 5 | -2
O=C(O)c1cccc2c1-c1ccc(Cl)cc1C2=O | / | 4 | / | -2 | / | 14*
COc1ccc(COc2ncnc3ccc(Br)cc23)cc1F | 13 | -17 | 1 | -2 | 15 | -6
O=C(Nc1ccc(N2CCCC2)c(Cl)c1)c1ccc(Br)o1 | -7 | 43* | 14 | 20 | -6 | -30
O=C(N/N=C/c1cccc(NC(=O)c2ccc(Cl)cc2)c1)c1cccc(O)c1 | -5 | 14 | 1 | 7 | -3 | 10
O=C(NNC(=O)c1ccccc1O)c1cc2ccccc2o1 | -5 | -10 | 1 | 2 | -9 | -6
